Source: ChEMBL document CHEMBL3988442, “University of Dundee, Small-Polar-MMV Screening Library” (2021)
Hit rate of the full screen: of about 48,000 compounds, about 13,000 (27%) showed an effect of 50% or more. The list shows a part of the results.

test system: Wolbachia pipientis; assay: Anti-Wolbachia Cell-Based Screen; type: functional; parameters: scale not given: in the data most compounds retested in dose-response had high values; details: 5 µM

Q: For Cc1nc(C2CCCN(c3ncc(Br)cn3)C2)no1 (stereo not given), which “Percent Effect” value is on record?
A: The value was -7.201%.

Q: How did the “Percent Effect” value turn out when CN(C)c1cccc(C2CCN(C3COCC3O)CC2)n1 (stereo not given) was run?
A: The value was 145.5%.

Q: How did the “Percent Effect” value turn out when Cc1nn(C)c(C)c1CCC(=O)OCC(=O)N1CCc2sccc2C1 was run?
A: Its value is -1.071%.

Q: For CCc1nc(CN(C)C2CCN(Cc3nnc(C4CCC4)o3)C2)no1 (stereo not given), which “Percent Effect” value is on record?
A: Its value is 110.6%.

Q: Which “Percent Effect” value does the source give for OC(CNCCn1cccn1)COc1cccc(C(F)(F)F)c1 (stereo not given) here?
A: The value was 6.446%.

Q: How did the “Percent Effect” value turn out when CN(CCO)Cc1nnc(C2CCN(C[C@H]3[C@@H]4CNC[C@@H]43)CC2)n1C was run?
A: Its value is -4.687%.

Q: For CCN(CC)S(=O)(=O)c1ccc(CNC(=O)c2cc(C)on2)cc1, which “Percent Effect” value is on record?
A: Its value is 15.58%.

Q: Which “Percent Effect” value does the source give for CC(c1nc(C2CC2)no1)N1CCN(Cc2nnc(C3CC3)o2)CC1 (stereo not given) here?
A: The value was 142.3%.

Q: How did the “Percent Effect” value turn out when CC(NC(=O)N1CCC(CO)CC1)c1csc2ccccc12 (stereo not given) was run?
A: The value was -26.26%.

Q: For c1ccc(-c2nnc(CNCCn3cccn3)o2)cc1, which “Percent Effect” value is on record?
A: The value was -4.985%.

Q: CCCS(=O)(=O)N1CCC2(CCC(=O)N(CCc3cccnc3)C2)CC1 was tested. Which “Percent Effect” value did it give?
A: Its value is -2.035%.

Q: Which “Percent Effect” value does the source give for CCN(Cc1cccc(NC(=O)COC)c1)C(C)=O here?
A: Its value is -0.3601%.

Q: How did the “Percent Effect” value turn out when O=C(Nc1nncs1)N1CCCN(C2CCCC2)CC1 was run?
A: The value was -1.803%.

Q: With O=C1N(CCc2ccccc2)CCCC1(O)CNCc1ccc(F)cc1 (stereo not given) as the compound, how does the “Percent Effect” value read?
A: The value was 10.95%.

Q: For CC(C)NC(=O)NCC(Cc1ccc(F)cc1)C(N)=O (stereo not given), which “Percent Effect” value is on record?
A: The value was 96.65%.

Q: How did the “Percent Effect” value turn out when Cl.c1csc(-c2noc(C3CCCNC3)n2)c1 (stereo not given) was run?
A: Its value is 100.6%.

Q: Which “Percent Effect” value does the source give for COc1cc(CNc2cnn(CC(F)F)c2)ccc1O here?
A: The value was 77.84%.

Q: With CN(C)c1nc(CNC(=O)NC2CCc3ccccc32)cs1 (stereo not given) as the compound, how does the “Percent Effect” value read?
A: The value was 14.75%.

Q: Which “Percent Effect” value does the source give for CCn1ncc2c1NC(=O)C(C#N)C21CCCC1 (stereo not given) here?
A: The value was 21.97%.

Q: CCC[C@@H]1CN(Cc2cc3c(cc2OC)OCO3)C[C@H]1C(=O)O was tested. Which “Percent Effect” value did it give?
A: Its value is 5.15%.

Q: With CN(CC(=O)NC1(C#N)CCCC1)C1CCCN(c2cccnn2)C1 (stereo not given) as the compound, how does the “Percent Effect” value read?
A: The value was 1.351%.

Q: How did the “Percent Effect” value turn out when O=C(c1cnco1)N1C[C@@H]2CC[C@H](Oc3cccc(F)c3)[C@@H]2C1 was run?
A: The value was -6.458%.

Q: How did the “Percent Effect” value turn out when Cc1noc(C)c1CN(C)C(=O)c1nc(N2CCCC2)ncc1Cl was run?
A: The value was -6.035%.

Q: For COCCOCC(=O)Nc1ccc(F)cc1C, which “Percent Effect” value is on record?
A: The value was 92.33%.

Q: For CCOc1ccc(CC(=O)Nc2cnccc2SCCCO)cc1, which “Percent Effect” value is on record?
A: The value was 9.652%.

Q: With CSc1nccc(N2C[C@@H]3CC[C@H](C2)N(CC2CCC2)C3=O)n1 as the compound, how does the “Percent Effect” value read?
A: The value was 23.13%.

Q: CC(C)c1nc(CN(C)C2CCN(CCn3cc(C#N)cn3)C2)no1 (stereo not given) was tested. Which “Percent Effect” value did it give?
A: The value was 72.8%.

Q: How did the “Percent Effect” value turn out when Fc1cccc(CN2CCOC3(COCCN(CC4CC4)C3)C2)c1.O=C(O)C(F)(F)F.O=C(O)C(F)(F)F (stereo not given) was run?
A: Its value is 100.6%.

Q: For CN(C1CCc2ccccc2C1)S(C)(=O)=O (stereo not given), which “Percent Effect” value is on record?
A: The value was -5.064%.

Q: With CC(C)(C)c1cnc(CN2CCC(NC(=O)Nc3ccccc3)CC2)o1 as the compound, how does the “Percent Effect” value read?
A: The value was 8.013%.
